This is an account of results in PubChem BioAssay AID1011 (National Center for Advancing Translational Sciences (NCATS), 2008).

The source made the active and inactive calls. The call rests on the fitted dose curve.

A short description of this experiment: Confirmation Concentration-Response Assay for Inhibitors of the Schistosoma mansoni Redox Cascade. The note with it: S. mansoni TGR/Prx2 coupled, NADPH fluorescence kinetics. The source says: NIH Molecular Libraries Screening Centers Network [MLSCN] NIH Chemical Genomics Center [NCGC] MLSCN Grant: MH076449-01 Assay Provider: Prof David Williams, Illinois State University This is a confirmation assay for PubChem BioAssay AID 448. Schistosoma mansoni, a causative agent of schistosomiasis, resides in the bloodstream of their host up to 30 years without being eliminated by the host immune attack. One proposed survival mechanism is the production of an antioxidant "firewall" that neutralizes the oxidative assault of the host's immune attack. Schistosoma mansoni peroxiredoxins (Prx) are important parasite antioxidant proteins that play a crucial role in redox balance mechanisms. […] First, the proteins are essential for the parasite survival. […] Third, the protein(s) is amenable for study at the molecular level and can be produced in bacteria in large quantities, in soluble and active form. Inhibition of Prx activity was screened in a coupled-enzyme format with reducing equivalents being transferred from NADPH to […] via thioredoxin/glutathione reductase (TGR)-catalyzed reaction, then from thioredoxin to hydrogen peroxide via Prx-catalyzed electron transfer. A decrease in the fluorescence intensity of NADPH was used to measure the enzyme activity. Purified S. mansoni TGR and Prx were provided by Professor David L. Williams, Illinois State University.
Buffer: 100 mM phosphate buffer, pH 7.4, 10 mM EDTA, 0.01% Tween-20. […] 100 uM NADPH/25 nM TGR/700 uM GSH/50 nM Prx2 mixture in columns 1, 2, 5-48. Titration of control potassium antimonyl tartrate (PAT, from 1 mM, then 1:5) pin-transferred to lower half of column 2. Column 1 and upper half of column 2 are neutral (100% activity). Assay Steps: Three uL of reagents were dispensed to 1536-well Greiner black plates. Compounds and controls (20 nL) were transferred via Kalypsys PinTool. The plates were incubated for 15 min at room temperature, and then a 1 uL aliquot of 400 uM NADPH/700 uM GSH was added, immediately followed by a 1uL aliquot of 2.5 mM H2O2 (to start the reaction). The plate was transferred to ViewLux (Perkin-Elmer) High-throughput CCD imager where kinetic measurements (every 30 sec, for a total of 8 min) of NADPH fluorescence were taken using 365 nm excitation/450 nm emission filter set. During dispense, enzyme-containing reagent bottles were kept submerged into 4 deg C water bath to minimize degradation.
Consider `COc1ccc(S(=O)(=O)N(Cc2cc3ccc(OC)cc3[nH]c2=O)C[C@H]2COCCO2)cc1`, for which the Potency is 66.3 µM (active).
`O=C(c1cccs1)c1no[n+]([O-])c1C(=O)c1cccs1`: the Potency was 1.48 µM (active).
`O=C1c2cccc3cccc(c23)N1Cc1ccccc1`: the molecule was classed as inactive.
Consider `CCOc1ccc(OP2(=O)NC(=O)C=C(C)N2)cc1` (stereo not drawn), for which the Potency is 0.18 µM (active).
As to `COc1ccc2cc(CN(C[C@H]3COCCO3)S(=O)(=O)c3ccc(Cl)cc3)c(=O)[nH]c2c1`, the call was inactive.
Still for that read-out and setting: the same measure for `COc1ccc2cc(CN(C[C@H]3COCCO3)S(=O)(=O)c3ccccc3)c(=O)[nH]c2c1`: “inactive”.
With `CC1=CC(=O)NP(=O)(Oc2ccc3ccccc3c2)N1` (stereo not drawn), the Potency is 0.12 µM (active).
Still for that read-out and setting: the result for `CC1=CC(=O)NP(=O)(Oc2ccccc2)N1` (stereo not drawn) reads 2.03 µM (active); that for `O=C(c1ccco1)c1no[n+]([O-])c1C(=O)c1ccco1`, 1.52 µM (active).
With `Cc1cc(C)c2cc(CN(CC3COCCO3)S(=O)(=O)c3ccc(Cl)cc3)c(=O)[nH]c2c1` (stereo not drawn), the molecule was called inactive.
The same measure, in the same setting: the same measure for `Cc1conc1C(=O)c1no[n+]([O-])c1C(=O)c1nocc1C`: “inactive”.
Consider `COC(=O)C(C(=O)OC)c1cc(Br)c2noc3c2c1C(=O)c1ccccc1-3`, for which the Potency is 0.12 µM (active).
`COc1ccc(C(=O)c2no[n+]([O-])c2C(=O)c2ccc(OC)cc2)cc1`: the Potency was 4.67 µM (active).
In the case of `CCOC(=O)C(C(=O)OCC)c1cc(Br)c2noc3c2c1C(=O)c1ccccc1-3`, the molecule was called inactive.
On the same count and under the same terms, the result for `CCOCN1C(=O)c2cccc3cccc1c23` reads “inactive”.
The same measure, in the same setting: the result for `Cc1cc2cc(CN(CCCN3CCCC3=O)S(=O)(=O)c3ccc(F)cc3)c(=O)[nH]c2cc1C` reads “inactive”.
As for `CC1=CC(=O)NP(=O)(Oc2ccc(Cl)cc2)N1` (stereo not drawn), the Potency was 0.42 µM (active).
For `CCCCOc1cc(Br)c2noc3c2c1C(=O)c1ccccc1-3`, the Potency was 0.8 µM (active).
Turning to `CN1C(=O)c2cccc3cccc1c23`, the molecule was called inactive.
On the same count and under the same terms, the result for `CCN1C(=O)c2cccc3cccc1c23` reads “inactive”.
Same read-out and setting: the result for `Cc1ccc(S(=O)(=O)N(CCCN2CCCC2=O)Cc2cc3c(C)ccc(C)c3[nH]c2=O)cc1` reads “inactive”.
On to `COc1ccc(S(=O)(=O)N(CCCN2CCCC2=O)Cc2cc3c(C)ccc(C)c3[nH]c2=O)cc1`, for which the Potency is 50.1 µM (active).
On the same count and under the same terms, the result for `O=P(Nc1ccccc1F)(c1ccccc1)c1nc2ccccc2s1` (stereo not drawn) reads 23.9 µM (active).
